Laboratory results as given in PubChem BioAssay (Tox21).
Records with an inconclusive call do not appear. Calls of active or inactive are those of the source. Calls follow the shape of the dose curve; as a rule, active = well fitted cell-killing curve with a large enough effect in the repeat runs; inconclusive = weak or mixed curves, or effect the other way; inactive = flat fitted curve, though single readings scatter.

Test: cAMP Responsive Elements (CRE) small molecule antagonists, cell-based qHTS assay: qHTS cell viability counter screen (AID 2060913); also: nearly all actives have a fitted effect of over 40% in size
Details: CRE-bla HEK293T viability, CellTiter-Glo luminescence, 5 h; series mostly up to 92.4 µM; viability change, negative = cytotoxic: at the top concentration
Method in brief: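 Viability of NKH477-stimulated (0.25 uM final) CRE-bla HEK293T cells is measured by CellTiter-Glo luminescence following 3 hrs compound exposure at 37 C.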
% is scaled to controls: 0 for no effect and ±100 for the full control effect; potency is read from the fitted curve at half-maximal effect.

Question: For `NC(CCC(=O)O)C(=O)O` (stereo not given), which “viability change, negative = cytotoxic” value is on record?
Answer: -5.94% (inactive)

Question: For `C=C(C)C(=O)OCCCCCCCCCCCCC`, which “viability change, negative = cytotoxic” value is on record?
Answer: 8.47% (inactive)

Question: With `OCc1cccnc1` as the compound, how does the Potency read?
Answer: inactive

Question: For `NS(=O)(=O)O`, which Potency is on record?
Answer: inactive

Question: For `CN(C)CC/C=C1/c2ccccc2COc2ccc(CC(=O)O)cc21`, which “viability change, negative = cytotoxic” value is on record?
Answer: -0.648% [at 42.5 µM] (inactive)

Question: Which “viability change, negative = cytotoxic” value does the source give for `COC1CCC=CO1` (stereo not given) here?
Answer: 9.39% (inactive)

Question: Which “viability change, negative = cytotoxic” value does the source give for `Nc1cc(Cl)c(O)c(Cl)c1` here?
Answer: 0.64% (inactive)

Question: With `CCCCCCCC(=O)OCC` as the compound, how does the “viability change, negative = cytotoxic” value read?
Answer: 10.2% (inactive)

Question: Which “viability change, negative = cytotoxic” value does the source give for `CCCO` here?
Answer: 4.44% (inactive)

Question: With `CC(C)(C)C(=O)OCOC(=O)C1N2C(=O)CC2S(=O)(=O)C1(C)C` (stereo not given) as the compound, how does the “viability change, negative = cytotoxic” value read?
Answer: -0.798% [at 42.5 µM] (inactive)

Question: Which viability change, negative = cytotoxic does the source give for `Nc1ccc(S(=O)(=O)Nc2ccnn2-c2ccccc2)cc1` here?
Answer: 5.89% [at 18.9 µM] (inactive)

Question: For `OC[C@@H](O)[C@@H](O)[C@H](O)[C@H](O)CO`, which Potency is on record?
Answer: inactive

Question: For `CC(O)Cn1cnc2c1c(=O)n(C)c(=O)n2C` (stereo not given), which “viability change, negative = cytotoxic” value is on record?
Answer: 1.17% [at 42.5 µM] (inactive)

Question: For `C=CC(C)(CCC=C(C)C)OC(=O)CC` (stereo not given), which “viability change, negative = cytotoxic” value is on record?
Answer: 13.3% (inactive)

Question: For `COc1cc(-c2nc(NC(=O)c3cc4cc(C)cc(C)c4n3CC(=O)O)sc2CCC2CCCCC2)c(OC)cc1Cl`, which Potency is on record?
Answer: 25 µM (active)

Question: With `Oc1ccc(N=Nc2ccccc2)cc1` as the compound, how does the “viability change, negative = cytotoxic” value read?
Answer: -16.7% (inactive)

Question: Which “viability change, negative = cytotoxic” value does the source give for `CCN(CC)CC(=O)Nc1c(C)cccc1C(=O)OC` here?
Answer: -3.18% [at 42.5 µM] (inactive)

Question: With `O=c1[nH]ncc2ccccc12` as the compound, how does the “viability change, negative = cytotoxic” value read?
Answer: 4.96% (inactive)

Question: Which “viability change, negative = cytotoxic” value does the source give for `CCCCCCCCCCCCC` here?
Answer: -0.928% (inactive)

Question: Which Potency does the source give for `CC1(C)OC(=O)NC1=O` here?
Answer: inactive

Question: With `OCCCO` as the compound, how does the “viability change, negative = cytotoxic” value read?
Answer: 1.46% (inactive)

Question: With `[O-][n+]1cccc(CO)c1` as the compound, how does the “viability change, negative = cytotoxic” value read?
Answer: -0.0946% [at 42.5 µM] (inactive)

Question: Which “viability change, negative = cytotoxic” value does the source give for `O=C(O)CP(=O)(O)O` here?
Answer: -0.405% [at 42.5 µM] (inactive)

Question: With `CC(=O)OC(C(=O)c1ccccc1)c1ccccc1` (stereo not given) as the compound, how does the “viability change, negative = cytotoxic” value read?
Answer: 1.22% (inactive)

Question: With `Cc1ccc2c(c1[N+](=O)[O-])C(=O)c1ccccc1C2=O` as the compound, how does the “viability change, negative = cytotoxic” value read?
Answer: 0.885% [at 42.5 µM] (inactive)

Question: With `Oc1ccc2ccccc2c1` as the compound, how does the Potency read?
Answer: inactive

Question: For `Cc1ccc(C#N)cc1`, which “viability change, negative = cytotoxic” value is on record?
Answer: 9.55% (inactive)

Question: Which “viability change, negative = cytotoxic” value does the source give for `CC(=O)c1ccc2ccccc2c1` here?
Answer: 1.75% (inactive)

Question: With `Cc1cc(C)c(O)c(C(C)(C)C)c1` as the compound, how does the “viability change, negative = cytotoxic” value read?
Answer: -11.7% (inactive)

Question: For `CC(C)Cc1nccs1`, which “viability change, negative = cytotoxic” value is on record?
Answer: -9.74% (inactive)

Question: For `c1ccc(Nc2ccccc2)cc1`, which Potency is on record?
Answer: inactive

Question: For `NC(=O)Nc1ccc(Cl)cc1`, which “viability change, negative = cytotoxic” value is on record?
Answer: -0.366% (inactive)

Question: Which “viability change, negative = cytotoxic” value does the source give for `CCCCCCCCCCCCCCCCC(C(=O)O)C(O)(CC(=O)O)C(=O)O` (stereo not given) here?
Answer: -10.5% [at 42.5 µM] (inactive)

Question: For `CC1(C)[C@@H]2CC[C@@]1(C)[C@H](O)C2`, which “viability change, negative = cytotoxic” value is on record?
Answer: 4.49% (inactive)

Question: Which viability change, negative = cytotoxic does the source give for `O=C(CCN1CCN2CCCC2C1)N1c2ccccc2Sc2ccc(Cl)cc21` (stereo not given) here?
Answer: 0.501% [at 18.9 µM] (inactive)

Question: Which “viability change, negative = cytotoxic” value does the source give for `O=C(CCCN1CCN(c2ccc(F)cc2)CC1)NC1c2ccccc2CSc2ccccc21` (stereo not given) here?
Answer: -17.1% [at 42.5 µM] (inactive)

Question: For `S=C([S-])NCCNC(=S)[S-].S=C([S-])NCCNC(=S)[S-].[Mn+2].[Zn+2]`, which “viability change, negative = cytotoxic” value is on record?
Answer: -0.751% [at 42.5 µM] (inactive)

Question: For `COC(=O)c1ccc(C=O)cc1`, which Potency is on record?
Answer: inactive

Question: Which “viability change, negative = cytotoxic” value does the source give for `CC(C)(CO)C(O)C(=O)NCCCO` (stereo not given) here?
Answer: -1.96% (inactive)

Question: For `COc1ccc(C(C)=O)cc1`, which “viability change, negative = cytotoxic” value is on record?
Answer: 2% (inactive)

Test: cAMP Responsive Elements (CRE) small molecule agonists, cell-based qHTS assay: qHTS cell viability counter screen (AID 2060914);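 also: viability read after 3 h of compound exposure; nearly all actives have a fitted effect of over 50% in size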
Details: CRE-bla HEK293T viability, CellTiter-Glo luminescence, 5 h; series mostly up to 92.4 µM; activity change, negative = cytotoxicity: at the top concentration
Method in brief: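 CRE-bla HEK293T cells in 10% dialyzed FBS medium were exposed to compounds for 3 h at 37C after 18 h plating. CellTiter-Glo was then added in the same wells, and luminescence was read after 30 min at room temperature.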

Question: With `NC(CCC(=O)O)C(=O)O` (stereo not given) as the compound, how does the “activity change, negative = cytotoxicity” value read?
Answer: -10.2% (inactive)

Question: Which “activity change, negative = cytotoxicity” value does the source give for `C=C(C)C(=O)OCCCCCCCCCCCCC` here?
Answer: -0.415% (inactive)

Question: Which Potency does the source give for `OCc1cccnc1` here?
Answer: inactive

Question: With `NS(=O)(=O)O` as the compound, how does the Potency read?
Answer: inactive

Question: With `CN(C)CC/C=C1/c2ccccc2COc2ccc(CC(=O)O)cc21` as the compound, how does the “activity change, negative = cytotoxicity” value read?
Answer: 2.96% [at 42.5 µM] (inactive)

Question: For `COC1CCC=CO1` (stereo not given), which “activity change, negative = cytotoxicity” value is on record?
Answer: 0.455% (inactive)

Question: Which “activity change, negative = cytotoxicity” value does the source give for `Nc1cc(Cl)c(O)c(Cl)c1` here?
Answer: -7.01% (inactive)

Question: For `CCCCCCCC(=O)OCC`, which “activity change, negative = cytotoxicity” value is on record?
Answer: 0.963% (inactive)

Question: Which “activity change, negative = cytotoxicity” value does the source give for `CCCO` here?
Answer: -1.99% (inactive)

Question: With `CC(C)(C)C(=O)OCOC(=O)C1N2C(=O)CC2S(=O)(=O)C1(C)C` (stereo not given) as the compound, how does the “activity change, negative = cytotoxicity” value read?
Answer: -0.023% [at 42.5 µM] (inactive)

Question: With `Nc1ccc(S(=O)(=O)Nc2ccnn2-c2ccccc2)cc1` as the compound, how does the activity change, negative = cytotoxicity read?
Answer: 8.29% [at 18.9 µM] (inactive)

Question: Which Potency does the source give for `OC[C@@H](O)[C@@H](O)[C@H](O)[C@H](O)CO` here?
Answer: inactive

Question: Which “activity change, negative = cytotoxicity” value does the source give for `CC(O)Cn1cnc2c1c(=O)n(C)c(=O)n2C` (stereo not given) here?
Answer: 3.2% [at 42.5 µM] (inactive)

Question: For `C=CC(C)(CCC=C(C)C)OC(=O)CC` (stereo not given), which “activity change, negative = cytotoxicity” value is on record?
Answer: 3.03% (inactive)

Question: With `COc1cc(-c2nc(NC(=O)c3cc4cc(C)cc(C)c4n3CC(=O)O)sc2CCC2CCCCC2)c(OC)cc1Cl` as the compound, how does the Potency read?
Answer: 25 µM (active)

Question: Which “activity change, negative = cytotoxicity” value does the source give for `Oc1ccc(N=Nc2ccccc2)cc1` here?
Answer: -24.8% (inactive)

Question: For `CCN(CC)CC(=O)Nc1c(C)cccc1C(=O)OC`, which “activity change, negative = cytotoxicity” value is on record?
Answer: 0.646% [at 42.5 µM] (inactive)

Question: For `O=c1[nH]ncc2ccccc12`, which “activity change, negative = cytotoxicity” value is on record?
Answer: -11.9% (inactive)

Question: Which “activity change, negative = cytotoxicity” value does the source give for `CCCCCCCCCCCCC` here?
Answer: 0.425% (inactive)

Question: Which “activity change, negative = cytotoxicity” value does the source give for `CC1(C)OC(=O)NC1=O` here?
Answer: 0.062% (inactive)

Question: Which “activity change, negative = cytotoxicity” value does the source give for `OCCCO` here?
Answer: -2.18% (inactive)

Question: For `[O-][n+]1cccc(CO)c1`, which “activity change, negative = cytotoxicity” value is on record?
Answer: 8.66% [at 42.5 µM] (inactive)

Question: Which “activity change, negative = cytotoxicity” value does the source give for `O=C(O)CP(=O)(O)O` here?
Answer: 14.9% [at 42.5 µM] (inactive)

Question: Which “activity change, negative = cytotoxicity” value does the source give for `CC(=O)OC(C(=O)c1ccccc1)c1ccccc1` (stereo not given) here?
Answer: 0.801% (inactive)

Question: Which “activity change, negative = cytotoxicity” value does the source give for `Cc1ccc2c(c1[N+](=O)[O-])C(=O)c1ccccc1C2=O` here?
Answer: -0.158% [at 42.5 µM] (inactive)

Question: With `Oc1ccc2ccccc2c1` as the compound, how does the “activity change, negative = cytotoxicity” value read?
Answer: -1.96% (inactive)

Question: Which “activity change, negative = cytotoxicity” value does the source give for `Cc1ccc(C#N)cc1` here?
Answer: 0.172% (inactive)

Question: Which “activity change, negative = cytotoxicity” value does the source give for `CC(=O)c1ccc2ccccc2c1` here?
Answer: 1.88% (inactive)

Question: With `Cc1cc(C)c(O)c(C(C)(C)C)c1` as the compound, how does the “activity change, negative = cytotoxicity” value read?
Answer: 0.976% (inactive)

Question: With `CC(C)Cc1nccs1` as the compound, how does the “activity change, negative = cytotoxicity” value read?
Answer: -1.24% (inactive)

Question: For `c1ccc(Nc2ccccc2)cc1`, which Potency is on record?
Answer: inactive

Question: With `NC(=O)Nc1ccc(Cl)cc1` as the compound, how does the “activity change, negative = cytotoxicity” value read?
Answer: -1.23% (inactive)

Question: With `CCCCCCCCCCCCCCCCC(C(=O)O)C(O)(CC(=O)O)C(=O)O` (stereo not given) as the compound, how does the “activity change, negative = cytotoxicity” value read?
Answer: -14.6% [at 42.5 µM] (inactive)

Question: For `CC1(C)[C@@H]2CC[C@@]1(C)[C@H](O)C2`, which “activity change, negative = cytotoxicity” value is on record?
Answer: -3.24% (inactive)

Question: With `O=C(CCN1CCN2CCCC2C1)N1c2ccccc2Sc2ccc(Cl)cc21` (stereo not given) as the compound, how does the activity change, negative = cytotoxicity read?
Answer: 5.15% [at 18.9 µM] (inactive)

Question: With `O=C(CCCN1CCN(c2ccc(F)cc2)CC1)NC1c2ccccc2CSc2ccccc21` (stereo not given) as the compound, how does the “activity change, negative = cytotoxicity” value read?
Answer: 1.37% [at 42.5 µM] (inactive)

Question: For `S=C([S-])NCCNC(=S)[S-].S=C([S-])NCCNC(=S)[S-].[Mn+2].[Zn+2]`, which “activity change, negative = cytotoxicity” value is on record?
Answer: 15.4% [at 42.5 µM] (inactive)

Question: For `COC(=O)c1ccc(C=O)cc1`, which Potency is on record?
Answer: inactive

Question: Which “activity change, negative = cytotoxicity” value does the source give for `CC(C)(CO)C(O)C(=O)NCCCO` (stereo not given) here?
Answer: 6.16% (inactive)

Question: For `COc1ccc(C(C)=O)cc1`, which “activity change, negative = cytotoxicity” value is on record?
Answer: 5.14% (inactive)
